High-throughput results from PubChem BioAssay.
nsP2pro primary: inhibitors of chikungunya virus nsP2 protease | Q8JUX6 | FRET peptide cleavage, nsP2pro, fluorescence 1 h | Potency, µM (top dose mostly 24.9 µM), for inactives: at the highest dose activity change, negative = inhibition, hits mostly inhibitors | 31,000 compounds, 1.1% hits | AID 1964107; calls by dose curve; further: nearly all actives have a fitted effect of over 60% in size
Target sequence (Q8JUX6 whole entry, looked up): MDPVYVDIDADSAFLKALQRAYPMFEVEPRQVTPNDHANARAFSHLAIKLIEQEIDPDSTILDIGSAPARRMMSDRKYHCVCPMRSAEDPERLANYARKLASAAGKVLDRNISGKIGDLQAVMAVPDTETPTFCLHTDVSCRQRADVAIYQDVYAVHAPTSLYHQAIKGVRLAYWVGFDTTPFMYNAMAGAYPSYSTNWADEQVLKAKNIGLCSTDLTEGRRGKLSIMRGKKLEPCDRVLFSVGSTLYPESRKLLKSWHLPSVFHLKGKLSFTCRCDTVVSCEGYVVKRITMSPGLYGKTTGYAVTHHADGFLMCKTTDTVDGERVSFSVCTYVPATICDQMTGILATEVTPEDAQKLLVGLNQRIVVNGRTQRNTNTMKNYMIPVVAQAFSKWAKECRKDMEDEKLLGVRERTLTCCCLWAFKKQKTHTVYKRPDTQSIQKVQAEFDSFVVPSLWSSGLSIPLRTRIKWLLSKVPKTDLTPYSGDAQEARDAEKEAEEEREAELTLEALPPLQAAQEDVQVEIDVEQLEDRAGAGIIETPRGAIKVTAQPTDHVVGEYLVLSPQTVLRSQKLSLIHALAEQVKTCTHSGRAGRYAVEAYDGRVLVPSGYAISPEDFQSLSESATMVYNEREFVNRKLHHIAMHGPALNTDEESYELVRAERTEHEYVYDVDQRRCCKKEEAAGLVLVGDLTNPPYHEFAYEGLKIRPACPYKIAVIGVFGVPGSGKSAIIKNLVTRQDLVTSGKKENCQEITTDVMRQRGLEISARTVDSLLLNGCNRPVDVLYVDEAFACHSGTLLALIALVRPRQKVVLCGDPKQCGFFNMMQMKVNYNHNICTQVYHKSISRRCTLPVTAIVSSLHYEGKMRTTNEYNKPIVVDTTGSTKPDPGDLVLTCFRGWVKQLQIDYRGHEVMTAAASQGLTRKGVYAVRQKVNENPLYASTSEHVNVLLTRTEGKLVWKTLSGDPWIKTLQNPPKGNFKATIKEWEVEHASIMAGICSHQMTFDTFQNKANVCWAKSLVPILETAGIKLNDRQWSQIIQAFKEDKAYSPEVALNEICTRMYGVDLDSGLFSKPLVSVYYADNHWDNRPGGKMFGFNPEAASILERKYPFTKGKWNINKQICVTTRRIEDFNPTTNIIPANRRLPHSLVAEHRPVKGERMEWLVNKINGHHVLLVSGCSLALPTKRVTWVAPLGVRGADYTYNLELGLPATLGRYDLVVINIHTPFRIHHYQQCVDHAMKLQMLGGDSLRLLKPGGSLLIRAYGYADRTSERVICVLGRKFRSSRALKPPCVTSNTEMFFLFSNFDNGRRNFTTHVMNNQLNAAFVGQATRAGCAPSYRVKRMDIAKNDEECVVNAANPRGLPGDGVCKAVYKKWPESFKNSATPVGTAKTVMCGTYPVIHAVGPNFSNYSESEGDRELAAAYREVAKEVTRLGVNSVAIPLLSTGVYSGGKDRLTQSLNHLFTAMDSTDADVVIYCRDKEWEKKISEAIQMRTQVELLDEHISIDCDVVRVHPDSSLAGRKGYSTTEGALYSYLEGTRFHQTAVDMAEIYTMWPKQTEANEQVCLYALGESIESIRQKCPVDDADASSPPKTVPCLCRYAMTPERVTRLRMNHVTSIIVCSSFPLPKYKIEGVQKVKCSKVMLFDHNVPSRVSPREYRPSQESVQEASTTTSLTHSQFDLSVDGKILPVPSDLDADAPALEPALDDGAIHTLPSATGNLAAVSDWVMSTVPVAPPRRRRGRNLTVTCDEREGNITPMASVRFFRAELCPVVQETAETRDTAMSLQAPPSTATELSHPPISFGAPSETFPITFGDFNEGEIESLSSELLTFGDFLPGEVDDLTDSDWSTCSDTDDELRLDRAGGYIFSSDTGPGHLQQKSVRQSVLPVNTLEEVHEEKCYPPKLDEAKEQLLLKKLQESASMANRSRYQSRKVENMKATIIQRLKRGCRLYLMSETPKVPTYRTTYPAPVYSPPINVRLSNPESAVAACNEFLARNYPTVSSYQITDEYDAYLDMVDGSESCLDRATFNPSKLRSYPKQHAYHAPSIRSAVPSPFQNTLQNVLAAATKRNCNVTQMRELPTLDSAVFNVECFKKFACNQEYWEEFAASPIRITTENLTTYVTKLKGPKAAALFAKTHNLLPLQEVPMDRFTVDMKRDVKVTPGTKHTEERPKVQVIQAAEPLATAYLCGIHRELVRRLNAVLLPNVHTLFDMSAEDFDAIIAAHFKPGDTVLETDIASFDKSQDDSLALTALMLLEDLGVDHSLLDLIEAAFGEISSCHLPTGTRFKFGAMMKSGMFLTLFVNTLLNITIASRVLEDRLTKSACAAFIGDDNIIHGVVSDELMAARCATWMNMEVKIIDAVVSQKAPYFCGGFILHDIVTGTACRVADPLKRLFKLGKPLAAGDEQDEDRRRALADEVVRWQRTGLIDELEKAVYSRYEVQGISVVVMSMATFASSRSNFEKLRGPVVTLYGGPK
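Purified recombinant nsP2pro (150 nM final) in 10 mM Tris-HCl pH 8.0 with 0.01% Tween 20 was preincubated 15 min at room temperature with compound (7 concentrations, up to 25 uM). FRET peptide 2 substrate (2.5 uM final) was then added; fluorescence was read after 1 h.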
Starred values were filed as active, the others as inactive; i = inactive; [ ] = another dose, or the depositor's remark. This excerpt belongs to a sample that is enriched for hits. On the % scale 0 is the no-effect control and ±100 the full control effect; potency means the concentration at half of the fitted maximal effect.

SMILES | nsP2pro primary
CN(Cc1cccc(OC(F)(F)F)c1)C(=O)C1(c2ccc(Cl)cc2)CCOCC1 | -7.0%
CCCCOc1ccc(OCCCN2CCOCC2)cc1 | 11.6%
CCOc1ccccc1NC(=O)Cn1c(=O)n(Cc2ccco2)c(=O)c2cccnc21 | -8.3%
O=C(Nc1ccc(C[C@@H]2CC[C@H]([C@H](O)c3ccccc3)N2)cc1)[C@@H]1CCc2nccc(=O)n21 | -7.8%
Cc1cccc(C(=O)Nc2ccc3oc(-c4cccc5c(Br)cccc45)nc3c2)c1 | -21.3%
CN(Cc1ccc(-c2ccc(C#N)cc2)o1)c1ccc(N2CCN(C(=O)OC(C)(C)C)CC2)cc1 | -4.4%
CC(=O)OC[C@@]12C(=O)C[C@@H](C)[C@]3(C[C@@H](c4ccoc4)O[C@H]3OC(C)=O)[C@H]1CCC[C@]21CO1 | 12.0%[10 µM]
CCOC(=O)c1[nH]c2c(c1C)C(=S)CC(c1ccco1)C2 (stereo unspecified) | 12.6µM*
O=C(O)C1NCc2[nH]cnc2C1c1ccccc1 (stereo unspecified) | i
O=C(NC1CC(=O)N(CCCc2ccccc2)C1)c1ccoc1 (stereo unspecified) | -4.3%
CCCN1Cc2ccccc2NC(=O)C12CCNC2 (stereo unspecified) | 12.6µM*
Cc1ccc(Cl)cc1N1CCN(CCNC(=O)Nc2ccc(Cl)cc2)CC1 | -12.6%
O=C(Nc1ccccc1F)C1CN(C2CCCCC2)C(=O)N1 (stereo unspecified) | i
Cc1cc(-c2nnc3n2CCCCC3)c(C)n1-c1ccc([N+](=O)[O-])cc1 | -12.2%
COc1ccc(NC(=O)c2cc3c(s2)CN(C2CCCC2)C3)c(OC)c1 | i
Cc1ccc(-c2ccc(=O)n(CC(=O)N(C3CCCCC3)C3CC3)n2)cc1 | 3.0%
O=C(NCc1cccc(F)c1)c1nc2c(o1)CCN(CC1CCCC1)CC2 | 3.55µM*
COC(=O)N(C)Cc1cccc(N2CCN(C(c3ccccc3)c3ccccc3)CC2)c1 | -7.7%
Cc1ccnc(NC(=S)N2CCN(c3ccc(Cl)cc3Cl)CC2)c1 | i
COC(=O)c1ccccc1NC(=O)CSc1nc2sc3c(c2c(=O)[nH]1)CCCC3 | 10µM*
O=C1c2c(O)ccc(O)c2C(=O)c2c(NCCNCCO)ccc(NCCNCCO)c21 | 218.9%
O=C(c1ccncc1)N1CCCC(CN2CCCC2)CC1 (stereo unspecified) | -7.4%
CCOC(=O)c1cnn(-c2ccccc2)c1NC(=O)c1cc2nc(-c3ccco3)cc(C(F)(F)Cl)n2n1 | 11.1µM*
CCOC(=O)[C@H](CS)NCCN[C@@H](CS)C(=O)OCC | 11.1µM*
CN1CC2(C1)C(=O)N(C)C(=O)[C@@H]1C[C@@H](O)CN12 | -3.5%[39.2 µM]
SMILES | nsP2pro primary
C[C@]12CC[C@H]3[C@@H]([C@H](O)CC4=CC(=O)CC[C@@]43C)[C@@H]1CC[C@@H]2O | 2.9%
O=C(NCC1CC1)c1nc2c(o1)CCN(CCCc1ccccc1)CC2 | 10µM*
CC1(C)CC(=O)N(CCCCN2CCN(c3ncccn3)CC2)C(=O)C1 | -6.1%
O=C(Nc1ccccc1)N[C@H]1CO[C@H]2[C@@H]1OC[C@@H]2Nc1nccc(-c2cccs2)n1 | 50.0%[39.2 µM]
COC(=O)[C@H](Cc1ccc(O[S+](=O)([O-])c2cccc3cnccc23)cc1)N(C)[S+](=O)([O-])c1ccc2cnccc2c1 | -1.0%
CCC(CC)C(=O)OC12C(OC(=O)C(C)C)C(C)C3(O)C(C=C(CO)CC4(O)C(=O)C(C)=CC43)C1C2(C)C (stereo unspecified) | -3.7%[10 µM]
CCOC(=O)[C@H](C)C[C@@H](Cc1ccc(-c2ccccc2)cc1)NC(=O)CCC(=O)O | -11.4%
CCCN1CC2ON=C(C(=O)O)C2C1 (stereo unspecified) | 12.6µM*
Cc1c(C(=O)NCC2CCCO2)[nH]c2c1C(=O)CC(c1ccco1)C2 (stereo unspecified) | -21.6%
CCOC(=O)NNc1ccc(N(CC)CC(C)O)nn1 (stereo unspecified) | 11.1µM*
C=C1C(=O)OC2/C=C(\COO)CC/C=C(\COC(C)=O)CC(OC(=O)C(C)CC)C12 (stereo unspecified) | 3.0%[10 µM]
CC(=O)Nc1sc2c(c1-c1ccc(C(F)(F)F)cc1)CCNC2 | -9.7%
O=C(N[C@H]1CCCc2c1cnn2-c1ccc(F)cc1F)c1ccccn1 | i
CC(C)[C@H]1CCC(CO)=C[C@@H]1/C=C(\CO)C(=O)O | -13.4%
CC(C)(O)c1ccc2c(c1)C(O)CC1C(C)(C(=O)O)CCCC21C (stereo unspecified) | -5.4%
Cc1csc(NC(=O)c2nc3c(o2)CCN(Cc2ccccc2F)CC3)n1 | 12.6µM*
COCCNC(=O)c1cc2c(Cl)nc3ccc(C)cc3c2s1 | 12.8%
O=C1COCC2(CN(c3ccc(C(F)(F)F)cn3)C2)CN1c1ccccc1F | 11.2µM*
COc1ccc(CN2CCc3nc(C(=O)NCCOc4ccccc4)oc3CC2)cn1 | 3.55µM*
OCCc1ccc(O[C@@H]2O[C@H](CO)[C@@H](O)[C@H](O)[C@H]2O)cc1 | -6.0%
CC(O)CC(=O)O (stereo unspecified) | 15.9µM*
Cc1cccc(-n2cnc3cc(C(=O)N4CCC(Br)CC4)ccc32)c1 | -8.8%
O=C1CCCC2=C1C(c1[nH]ncc1Cl)NC(=NCc1ncc[nH]1)N2 (stereo unspecified) | -5.1%
Cc1nn(C)c(C)c1CCC(=O)NCCc1ncc(C)n1C1CCCCC1 | i
CN(Cc1nc(-c2ccccc2)no1)C(=O)c1cccc(C2CCNC2)c1 (stereo unspecified) | 4.9%
SMILES | nsP2pro primary
Cc1ncc(CNC(=O)N(CCCl)N=O)c(N)n1 | -2.0%
O=C(Nc1ccc(Cl)cc1)c1ccc2c(c1)N(Cc1ccccc1)CCS2 | -4.6%
Cc1cc(C)c(S(=O)(=O)n2cc(C)cc2C)c(C)c1 | -29.1%
Cc1cnn(CCC(=O)N2CCCn3ccnc3C2c2cnn(C)c2)c1 (stereo unspecified) | -19.4%
Cc1cn([C@H]2C[C@H](N[S+](=O)([O-])Cc3cccc(Cl)c3)[C@@H](CO)O2)c(=O)[nH]c1=O | -6.4%
C=C1/C(=C/C=C2\CCC[C@]3(C)[C@@H]([C@H](C)CC[C@@H](O)C(C)C)CC[C@@H]23)C[C@@H](O)C[C@@H]1O | -16.2%
COc1ccccc1S(=O)(=O)Nc1cnccc1C(=O)Nc1nc(-c2ccccc2)cs1 | i
COc1ccccc1CNc1ccc(S(=O)(=O)Nc2nccs2)cc1 | 2.8%
Cn1cc(-c2cnc(Nc3cccnc3)c3c2CCO3)cn1 | 8.91µM*
O[C@H]1CC[C@@H](Cc2cc(-c3ccccn3)on2)O[C@@H]1CN(Cc1ccccc1)Cc1ccccc1 | i
COc1cc2c(NC3CCN(CC4CCCCC4)CC3)nc(N3CCCN(C(C)C)CC3)nc2cc1OCCCN1CCCCC1 | 105.7%
CC(C)c1ccccc1-c1ncc(N(C)C)c(NCc2ccc(-c3cccnc3)cc2)n1 | 0.1%
O=C(Nc1ccccc1F)N[C@H]1N=C(c2ccccc2)c2ccccc2NC1=O | -13.9%
CN1CC(=O)N(C2CCCC2)Cc2c(NC3CCCC3)ncnc21 | 0.1%[39.2 µM]
COC(=O)CCCCC(CCSS/C(CCO)=C(\C)N(C=O)Cc1cnc(C)nc1N)SC(C)=O (stereo unspecified) | 8.1%
C=C(CO)C(=O)O[C@H]1CC(=C)[C@@H]2C[C@H](O)C(=C)[C@@H]2[C@H]2OC(=O)C(=C)[C@@H]21 | 4.1%
CC(C)(C)C(=O)CN1C(=O)[C@H](NC(=O)Nc2cccc(C(=O)O)c2)CN(C2CCCCC2)c2ccccc21 | -10.6%
